# Vaccinia mCherry: qHTS for Stage-Specific Inhibitors of Vaccinia Orthopoxvirus: mCherry Reporter Primary qHTS | Vaccinia virus mCherry reporter infection, fluorescence | Potency, µM (titrated, usually from 36.5 µM), without a hit: top-dose activity change, negative = inhibition, most hits filed as inhibitors | 310,000 compounds, 0.63% hits; calls by dose curve; tested in A549 cells; note: nearly all actives have a fitted effect of over 35% in size
# Vaccinia Venus: qHTS for Stage-Specific Inhibitors of Vaccinia Orthopoxvirus: Venus Reporter Primary qHTS. Vaccinia virus Venus reporter expression, fluorescence. Potency, µM (series often up to 36.5 µM), without a hit: at the highest dose activity change, negative = inhibition, hits mostly inhibitors. 330,000 compounds, 0.46% hits. AID 720580, 2013; calls by dose curve; tested in A549 cells; note: nearly all actives have a fitted effect of over 30% in size
# HCV inhibitor: qHTS Assay for Inhibitors of Hepatitis C Virus (HCV). Huh7.5.1 HCVcc-Cre infection, luciferase reporter, 44 h. Potency, µM (series often up to 41.8 µM), for inactives: at the top dose activity change, negative = inhibition, usual class: inhibitors. 340,000 compounds, 3.4% hits. AID 651820, 2012; active = well fitted inhibition curve with a large enough effect; inconclusive = small, poorly fitted or top-dose-only effect, or another doubt; inactive = no such curve, though single readings can be large or run the other way
#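 A cell-based infection assay in which seeded cells (1,000 per well) receive test compound after 4 h, are inoculated with HCVcc-Cre at approximately 0.5 moi, and are incubated 44 h before luminescence detection.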
# Active calls of the source: *; i = inactive; u = inconclusive; x = no result given; [ ] = dose if it differs, or a comment. An excerpt weighted towards active compounds, which were near 3.3% of everything screened. % is set by controls: 0 for no effect and ±100 for the full control effect; potency is the fitted concentration of half-maximal effect.
SMILES,Vaccinia mCherry,Vaccinia Venus,HCV inhibitor
Cc1ccc(O)c(CNc2cnc3ccccc3c2)c1,12.6µM*,-23.7%,u
N=c1c(C(=O)NC2CCCCC2)cc2c(=O)n3ccccc3nc2n1Cc1cccnc1,i,-10.5%,u
S=C(NCc1ccncc1)Nc1ccccc1,x,x,-0.3%
O=C(C[N+]1(CCO)CCOCC1)c1ccc2ccccc2c1,33.4%,-9.7%,x
COc1cc2c(cc1OC)C(C)N(C(=O)c1cc3c(s1)-c1ccccc1OC3)CC2 (stereo not drawn),6.3%,14.0%,11.2µM*
O=C(Cn1nnc(-c2ccccc2)n1)N/N=C/c1ccco1,-9.8%,-8.6%,12.6µM*
CCC1(c2ccc(F)cc2)NC(=O)N(CC(=O)Nc2cccc(S(=O)(=O)N3CCCCC3)c2)C1=O (stereo not drawn),-21.4%,-23.5%,10µM*
O=C(NCCCNC(=O)c1cnccn1)c1cccc(Cl)c1,-7.5%,15.8%,5.8%
O=C(Nc1sc(-c2ccccc2)cc1C(=O)O)c1ccccc1,u,-10.1%,4.7%
O=C(OCC1CCCO1)c1ccc2c(c1)N(Cc1c(F)cccc1Cl)C(=O)c1ccccc1S2(=O)=O (stereo not drawn),-0.6%,3.0%,x
CC(C)C[C@H]1CN=C(Nc2ccccc2)N1CCc1ccc(F)cc1,i,-28.1%,u
O=C(COc1cccc(NC(=O)c2cccc([N+](=O)[O-])c2)c1)c1ccc(Br)cc1,x,u,14.1µM*
COc1cc(OC)c(OC)cc1/C=C/c1nc2cc3ccccc3cc2c(=O)n1-c1ccc(F)cc1F,-6.5%,u,x
Cc1cc(N2CCOCC2)ccc1/C=C\[N+](=O)[O-],u,10µM*,u
CCn1nc(C)cc1-c1nnc(Sc2ncc([N+](=O)[O-])s2)n1C,x,x,3.55µM*
Cc1ccc(OCc2cc(C(=O)N(C)Cc3cnn(C)c3)no2)cc1C,-11.8%,-11.4%,x
CC1=CC(c2ccc(Cl)cc2)n2ncnc2N1 (stereo not drawn),i,-3.6%,0.891µM*
CCCNC(=O)C1(C)CCCN(C(=O)c2cccnc2Oc2ccccc2)C1 (stereo not drawn),3.5%,-2.1%,x
COc1ccc(S(=O)(=O)N2CCCCCC2)cc1C(=O)N(C)Cc1ccc(OC)c(OC)c1OC,-9.8%,-2.2%,6.6%
COc1ccc(NC(=S)N2CCN(C(c3ccccc3)c3ccccc3)CC2)cc1OC,u,-22.9%,-24.0%
CCN1CCN(C(=O)c2cc(COc3ccc4ncccc4c3)on2)CC1,i,-18.1%,11.2µM*
CC(=O)OC1CC2(O)C3CCC4CC(O)CCC4(C)C3CCC2(C)C1C1=CC(=O)OC1 (stereo not drawn),35.5µM*,u,u
CN(C)CCCN(C(=O)c1ccc(S(=O)(=O)N2CCCCC2)cc1)c1nc2cc3c(cc2s1)OCO3,i,-19.1%,u
Cc1ccc(C(=O)OCC(=O)N2c3ccccc3NC(=O)C2(C)C)cc1S(=O)(=O)N1CCCCC1,i,6.9%,u
CCCOc1ccc(N2C(=O)CC(NCc3cccs3)C2=O)cc1 (stereo not drawn),x,11.2µM*,9.0%
SMILES,Vaccinia mCherry,Vaccinia Venus,HCV inhibitor
CC(=O)Nc1nnc(SCC(=O)NCC2CCCO2)s1 (stereo not drawn),i,-11.8%,18.5%
Cc1ccc(N2CC(NC(=O)N3CCN(C(=O)c4ccco4)CC3)CC2=O)cc1 (stereo not drawn),i,-13.1%,9.5%
COc1ccc(-c2sc3ccc(N4CCOCC4)cc3c2-c2ccc(O)cc2)cc1,-8.8%,-13.1%,2.0%
CCOCCCN1C(=O)c2[nH]nc(-c3ccccc3O)c2C1c1ccc(CC)cc1 (stereo not drawn),u,-24.7%,x
Cc1ccc(CSCC(=O)N(CCC(C)C)c2c(N)n(Cc3ccccc3)c(=O)[nH]c2=O)cc1,-14.0%,-7.1%,u
CCOC(=O)N1CCN(C(=O)c2ccc3c(c2)N(Cc2cccc(Cl)c2)C(=O)c2ccccc2S3=O)CC1 (stereo not drawn),-7.2%[7.34 µM],0.0%[7.34 µM],17.8µM*
CCOC(=O)c1cc(-c2ccccc2)sc1NC(=O)CN1C(=O)NC(CC)(c2ccc(F)cc2)C1=O (stereo not drawn),x,x,10µM*
CC(C)NC(=O)CN(C(=O)CCC(=O)Nc1nccs1)c1ccc(C(C)C)cc1,x,x,7.8%
CNC(=S)N1N=C(c2ccc(C)cc2)CC1c1ccc(OC)cc1 (stereo not drawn),-13.1%[1.46 µM],u,u
CCc1cc(C(=O)NCCN2Cc3ccccc3OC(c3ccsc3)C2)n(C)n1 (stereo not drawn),-12.1%,-21.0%,x
O=c1cc2c(nn1Cc1c(Cl)cccc1Cl)-c1ccccc1CC2,-26.5%,-18.4%,25.1µM*
CCOC(=O)c1sc(NC(=O)C2c3ccccc3Oc3ccccc32)c(C(=O)OCC)c1C,-21.0%,-12.1%,x
CCN1CCN(C(=O)c2ccc3c(c2)N(Cc2cccc(Cl)c2)C(=O)c2ccccc2S3=O)CC1 (stereo not drawn),-6.3%,-2.6%,x
COc1ccc(CN2Cc3ccccc3OC(c3ccccc3OC)C2)c(O)c1 (stereo not drawn),-20.8%,-11.4%,x
CCCc1nc2ccccc2n1CC(O)COc1ccc(C(=O)OC)cc1 (stereo not drawn),-11.6%,-10.2%,x
CCc1cc(=O)oc2c3c(cc(OCC(=O)NCc4cccnc4)c12)OC(C)(C)CC3,-14.5%,-13.7%,u
Cc1cc(C)c(S(=O)(=O)N2CCN(C(=O)c3ccc(-n4cncn4)c([N+](=O)[O-])c3)CC2)c(C)c1,-29.9%,-29.9%,-3.6%
O=C(C[n+]1cc(Br)cc2ccccc21)c1ccc(O)c(O)c1,-12.5%,-10.8%,x
C#CCOCCOCCOCCNc1nc(N2CCN(C(=O)Cn3cc(CCCN=C(N)N)nn3)CC2)nc(N2CCN(C(=O)[C@H]([C@@H](C)CC)n3cc(CCCCN)nn3)CC2)n1,i,-15.4%,20.5%
O=C(Nc1cc(S(=O)(=O)N2CCCCC2)ccc1Cl)c1ccccc1NS(=O)(=O)c1ccc(F)cc1,u,u,10µM*
COc1ccc(Cl)cc1NC(=O)c1cc(-c2ccccc2O)n[nH]1,u,-27.6%,u
O=C(C1CCC(Cn2c(=S)[nH]c3ccccc3c2=O)CC1)N1CCN(c2ccccn2)CC1 (stereo not drawn),-10.5%,-9.0%,12.6µM*
COCCOC(=O)c1[nH]c2c(c1C)C(=O)CC(c1ccc(OC)c(OC)c1)C2 (stereo not drawn),x,x,10µM*
O=C(Nc1ccc(CN2CCOCC2)cc1)c1ccc(-c2ccc(Br)cc2)o1,-26.2%,u,8.91µM*
CCN(CC)CCN1CCn2c3c(c4cc(C)ccc42)CCCC31 (stereo not drawn),x,x,8.91µM*
SMILES,Vaccinia mCherry,Vaccinia Venus,HCV inhibitor
Cc1cc(Br)ccc1OCCCCN1CCC(C)CC1,-1.8%,-14.9%,12.6µM*
COc1cccc(N2C(=NC(=O)c3ccccc3)SC3CS(=O)(=O)CC32)c1 (stereo not drawn),3.7%,-2.5%,14.7%
CC1(C)S[C@@H]2[C@H](NC(=O)COc3ccccc3)C(=O)N2C1C(=O)OCC1CCCCC1 (stereo partly drawn),i,-6.1%,7.2%
COc1ccc(Cl)cc1NC(=O)CSc1nc(=O)n(CCN(C)C)c2c1CCCC2,-13.4%,u,11.2µM*
CC(C)NC(=O)c1csc(COCCO)n1,-4.1%,0.6%,x
CCN(CC(O)COc1ccc(OCC(O)CN(CC)C2CCCCC2)cc1)C1CCCCC1 (stereo not drawn),u,-17.1%,5.01µM*
COc1ccc(-c2cn3c(C)c(C(=O)NCCN4CCOCC4)sc3n2)cc1,-10.4%,0.3%,u
CCN(C(=O)CSc1nc(-c2ccc(C(C)C)cc2)no1)c1ccccc1,-2.0%,3.0%,x
